Data reported in PubChem BioAssay AID1347419 (Sanford-Burnham Center for Chemical Genomics, 2020).
Among all 99,000 compounds or so, about 820 (0.83%) were called active.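 How the source made its calls: active means Z-score of -3 or lower, scaled per plate to the spread of control and sample wells; inactive means z-score above -3.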 The sample as a whole holds a higher share of actives than the screen did.

These compounds were tested against Protein-tyrosine kinase 2-beta (Homo sapiens) (UniProt Q14289) (assay: antagonists of Pyk2 self-association, primary screen, Q293 cells, FERM NanoBiT luminescence, HTS (AID 1347419;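 further: the deposit names both 25 µM and 10 µM; negative z-score means lost luminescence so less FERM oligomerization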)). Details: stronger effect = lower value.
Design: dose or concentration left out as unconfirmed

Protein-tyrosine kinase 2-beta (Homo sapiens), sequence (Q14289 whole entry, looked up): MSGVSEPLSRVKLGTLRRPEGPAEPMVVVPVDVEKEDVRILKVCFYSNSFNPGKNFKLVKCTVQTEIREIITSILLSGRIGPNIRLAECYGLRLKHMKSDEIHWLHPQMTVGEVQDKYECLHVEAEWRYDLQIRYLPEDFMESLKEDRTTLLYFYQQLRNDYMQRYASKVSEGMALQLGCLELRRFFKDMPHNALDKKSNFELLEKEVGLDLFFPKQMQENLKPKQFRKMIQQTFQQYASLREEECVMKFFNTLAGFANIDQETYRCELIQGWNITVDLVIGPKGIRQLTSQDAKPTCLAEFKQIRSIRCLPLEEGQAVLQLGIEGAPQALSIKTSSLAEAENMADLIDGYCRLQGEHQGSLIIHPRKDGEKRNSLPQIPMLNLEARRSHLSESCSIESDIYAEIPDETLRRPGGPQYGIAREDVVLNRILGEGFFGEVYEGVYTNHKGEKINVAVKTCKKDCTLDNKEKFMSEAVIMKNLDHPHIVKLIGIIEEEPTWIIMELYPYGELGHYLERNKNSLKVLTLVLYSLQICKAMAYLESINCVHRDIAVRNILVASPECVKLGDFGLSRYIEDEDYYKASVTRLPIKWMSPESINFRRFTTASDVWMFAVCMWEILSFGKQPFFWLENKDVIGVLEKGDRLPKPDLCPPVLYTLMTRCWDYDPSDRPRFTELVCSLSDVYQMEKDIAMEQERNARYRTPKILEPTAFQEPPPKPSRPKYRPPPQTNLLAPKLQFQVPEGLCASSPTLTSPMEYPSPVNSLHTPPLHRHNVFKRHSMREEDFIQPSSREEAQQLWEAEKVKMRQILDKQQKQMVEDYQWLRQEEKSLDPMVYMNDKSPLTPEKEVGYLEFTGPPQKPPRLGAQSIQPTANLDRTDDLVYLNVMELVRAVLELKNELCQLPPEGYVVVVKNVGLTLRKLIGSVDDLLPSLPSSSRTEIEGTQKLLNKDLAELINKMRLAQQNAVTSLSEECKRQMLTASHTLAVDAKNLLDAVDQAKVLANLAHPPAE

| Structure (SMILES) | z-score |
| --- | --- |
| COc1ccc2[nH]c3ccc(OC)cc3c2c1 | -0.72 (inactive) |
| CCOC(=O)c1c(-c2ccc(C)cc2C)csc1NC(=O)CSc1nnnn1C | -3.44 (active) |
| Cc1cccc(-n2c(SCC(N)=O)nc3c(c2=O)C2(CCCCC2)Cc2ccccc2-3)c1 | 1.27 (inactive) |
| CSCCC(NC(=O)COc1ccccc1)C(=O)Nc1ccc(C)cc1 (configuration not stated) | 0.49 (inactive) |
| CC(=O)CCC(=O)c1ccc2ccccc2c1 | 1.48 (inactive) |
| CCCn1c(C)cc(C(=O)COC(=O)c2c(C)nn(-c3ccccc3)c2C)c1C | 1.05 (inactive) |
| Cc1ccc(C(=O)Cc2nnc(C)s2)cc1 | 0.12 (inactive) |
| Cc1ccnc(NC(=O)c2ccoc2C)c1 | 0.21 (inactive) |
| COC(=O)c1cn(CC(=O)NCc2cccs2)c2ccccc12 | -0.4 (inactive) |
| CCNC(=S)N1CCN(c2ncccn2)CC1 | 0.25 (inactive) |
| S=C1Nc2cc(Cl)ccc2Sc2ccccc21 | -0.5 (inactive) |
| COc1ccc(OC)c(-n2cc3c(=O)n(C)c(=O)n(C)c3c2)c1 | -0.75 (inactive) |
| COc1ccc(N(CC(=O)N/N=C/c2cccs2)S(=O)(=O)c2ccc(OC)c(OC)c2)cc1 | -2.54 (inactive) |
| Nc1ccc(-c2nnc(-c3ccc(-c4ccccc4)cc3)o2)cc1 | -3.38 (active) |
| N#Cc1c(/N=C/N2CCCC2)oc(-c2ccccc2)c1-c1ccccc1 | -2.56 (inactive) |
| CC(=O)Oc1c(C(=O)c2nnc(C)o2)c(=O)n(Cc2ccccc2)c2ccccc12 | 0.7 (inactive) |
| CC1(C)Cc2cccc(OCC(=O)N3CCN(c4ccc([N+](=O)[O-])cc4)CC3)c2O1 | -1.19 (inactive) |
| FC(F)(F)c1cc(-c2ccco2)nc(NCc2ccc(Cl)cc2)n1 | 0.02 (inactive) |
| CCC(C)(C)n1nnnc1C(c1cccs1)N1CCN(c2nc3ccccc3s2)CC1 (configuration not stated) | -3.48 (active) |
| Cc1ccc(S(=O)(=O)N(CC(=O)N/N=C/c2ccc(F)cc2)c2cccc3cccnc23)cc1 | -0.75 (inactive) |
| CN1/C(=c2/s/c(=C3/C(=O)N(c4ccccc4)NC3=Nc3ccccc3)n(C)c2=O)C(C)(C)c2ccccc21 | -3.22 (active) |
| CCCc1nc2ccccc2c(C(=O)OCC(=O)c2ccc3c(c2)NC(=O)CO3)c1CC | -1.42 (inactive) |
| CCCc1[nH]nc2c1C(c1c(C)nn(-c3ccccc3)c1Cl)C(C#N)=C(N)O2 (configuration not stated) | 0.22 (inactive) |
| O=C(Nc1ccc(-c2nnc(-c3ccccc3)o2)cc1)c1ccc(Br)o1 | 0.72 (inactive) |
| Cc1nn(Cc2ccccc2)c2c1C(c1ccccc1)C(C#N)=C(N)O2 (configuration not stated) | -3.32 (active) |

| Structure (SMILES) | z-score |
| --- | --- |
| Cc1nn(CC(=O)Nc2ccc(N(C)C)cc2)c(C)c1[N+](=O)[O-] | -0.87 (inactive) |
| CCSc1nc(-c2ccc(OC)cc2)cc(-c2ccc(OC)cc2)c1C#N | -1.07 (inactive) |
| CCc1ccc(C2N3CC4([N+](=O)[O-])CN2CC([N+](=O)[O-])(C3)C4(C)C)cc1 (configuration not stated) | 0.28 (inactive) |
| COC(=O)C1=NNC2(c3ccc(C)cc3)C(=O)N(c3cccc(C)c3C)C(=O)C12 (configuration not stated) | -0.49 (inactive) |
| COc1cc(OC)nc(N/N=C(\c2ccccc2)c2ccncc2)n1 | 2.22 (inactive) |
| CC(C)CC(=O)NC(=S)Nc1cc(C(=O)O)ccc1Cl | 0.14 (inactive) |
| CCOC(=O)c1ccc(N/C(=N/S(=O)(=O)c2ccccc2)c2ccccc2)cc1 | -1.09 (inactive) |
| CCOc1ccc(NC(=O)CSc2nc3ccccc3c(=O)n2Cc2cccs2)cc1 | 0.79 (inactive) |
| Cc1ccccc1NC(=O)c1ccccc1NS(=O)(=O)c1cccc2cccnc12 | -1.55 (inactive) |
| COCCCNC(=O)CNC(=S)N(Cc1cc(OC)c(OC)c(OC)c1)C1CCCC1 | 0.81 (inactive) |
| COC(=O)c1c(NC(=O)CN2CCN(S(=O)(=O)c3ccccc3[N+](=O)[O-])CC2)sc2c1CCC(C)C2 (configuration not stated) | 0.28 (inactive) |
| COc1ccc(-c2csc(NC(=O)CCCc3cccs3)n2)cc1 | 0.83 (inactive) |
| COc1ccc(C(c2nnnn2C2CCCCC2)N2CCN(c3ccccc3F)CC2)cc1 (configuration not stated) | -2.56 (inactive) |
| CC(C)OCCCNc1ncnc2c1[nH]c1ccc(F)cc12 | -1.09 (inactive) |
| Cc1ccc(N(Cc2ccc(C(=O)Nc3ccccc3C(=O)NCc3ccco3)cc2)S(C)(=O)=O)cc1C | -3.96 (active) |
| CN(C)c1ccc(/C=C2\NC(=S)N(Cc3ccccc3)C2=O)cc1 | -3.38 (active) |
| Cc1cccc(N2CCN(C(c3ccccc3)c3nnnn3CC3CCCO3)CC2)c1C (configuration not stated) | -3.18 (active) |
| CCCCC(NS(=O)(=O)c1ccc(C)cc1)C(=O)Oc1ccc2c3c(c(=O)oc2c1)CCC3 (configuration not stated) | -1.42 (inactive) |
| CC1=C(C(=O)Nc2cc(C)ccn2)C(c2cnn(C)c2)C2=C(CC(c3ccccc3)CC2=O)N1 (configuration not stated) | 1.36 (inactive) |
| CC(=O)Nc1ccc(SCC(=O)Nc2ccccc2Oc2ccccc2)cc1 | -1.74 (inactive) |
| COc1ccc(-c2cn(-c3ccc(OC)cc3)c(=S)[nH]2)cc1 | 0.64 (inactive) |
| N#Cc1c(N)nc2c3c(sc(=N)c2c1N)NC(=O)CC3c1ccccc1Cl (configuration not stated) | -3.47 (active) |
| Cc1cc([N+](=O)[O-])ccc1NC1CCCC1 | 0.61 (inactive) |
| O=C(Nc1ccc2c(c1)OCCO2)c1ccc(Cl)c(S(=O)(=O)N2CCCCC2)c1 | -3.16 (active) |
| CC1(c2cccc([N+](=O)[O-])c2)CC(C)(C)N(C(=O)c2ccccc2)c2ccccc21 (configuration not stated) | -0.67 (inactive) |

| Structure (SMILES) | z-score |
| --- | --- |
| CCCc1nc2ccccc2c(C(=O)OCc2nnc(-c3cc(OC)c(OC)c(OC)c3)o2)c1CC | -3.12 (active) |
| CCCCN(C)c1ccc([N+](=O)[O-])cc1 | -0.3 (inactive) |
| COc1ccc(CCn2nnnc2C(c2ccccc2)N2CCN(C)CC2)cc1OC (configuration not stated) | 0.7 (inactive) |
| COc1ccc(-c2nnc(SCc3cccnc3)o2)cc1 | -0.08 (inactive) |
| COCCn1nnnc1C(c1ccccc1Cl)N1CCN(c2ccccc2OC)CC1 (configuration not stated) | 0.11 (inactive) |
| Cc1cccc(Nc2ccccc2C(=O)NCc2ccco2)c1C | -0.62 (inactive) |
| CC(NC(=O)COC(=O)C1CCN(S(=O)(=O)c2ccccc2C(F)(F)F)CC1)c1ccccc1 (configuration not stated) | -0.04 (inactive) |
| O=c1oc2cc(O)ccc2cc1-c1ccc(F)cc1 | -0.5 (inactive) |
| CC(C)CN(C(=O)CN1CCN(S(=O)(=O)c2ccccc2)CC1)c1c(N)n(CC(C)C)c(=O)[nH]c1=O | 0.05 (inactive) |
| COc1ccc(-c2cc(C3CCN(c4ncccc4[N+](=O)[O-])CC3)[nH]n2)cc1 | -3.98 (active) |
| CCn1c(SCC(=O)Nc2ccc(C)cc2)nc2nc3c(cc2c1=O)CCCC3 | -2.19 (inactive) |
| Cc1ccc(C(=O)N/C(=C/c2cccnc2)C(=O)O)cc1 | 0.41 (inactive) |
| COc1cc(C(=O)Nc2nccs2)cc(OC)c1OC | -2.06 (inactive) |
| Cc1cc2c(c(=O)n1Cc1ccco1)C(c1ccccc1)C(C#N)=C(N)O2 (configuration not stated) | 1.13 (inactive) |
| COCCNC(=O)Cn1cc(C(=O)c2cccs2)c2ccccc21 | -0.12 (inactive) |
| Cc1cccc(N2CCN(C(=O)c3cccc(S(=O)(=O)N4CCc5ccccc5C4)c3)CC2C)c1 (configuration not stated) | 0.72 (inactive) |
| Cc1ccc(C(=O)Nc2ccc3c(c2)OCO3)cc1S(=O)(=O)N1CCCCC1 | -0.16 (inactive) |
| Cc1c(/C=N/N2C(=O)C3C4C=CC(C4)C3C2=O)c2ccccc2n1C (configuration not stated) | 0.37 (inactive) |
| COc1cccc2c1CCC(NC(C)=O)C2=O (configuration not stated) | 0.78 (inactive) |
| Fc1ccccc1C(c1nnnn1Cc1ccc2c(c1)OCO2)N1CCN(Cc2ccccc2)CC1 (configuration not stated) | -3.73 (active) |
| COc1ccc2[nH]cc(/C=C(/C#N)S(=O)(=O)c3ccccc3)c2c1 | -3.31 (active) |
| COc1ccc(N(CC(=O)N/N=C/c2cccc3c2OCCO3)S(=O)(=O)c2ccc(NC(C)=O)cc2)cc1 | -3.71 (active) |
| Cc1ccc2c(CC(=O)NCc3cccs3)coc2c1 | -0.4 (inactive) |
| CCCCNC(=O)CCn1c(=O)c2ccccc2n(Cc2cc(C)ccc2C)c1=O | 1.04 (inactive) |
| Cn1c(=O)c2cn(-c3cccc4ccccc34)cc2n(C)c1=O | -3.24 (active) |

| Structure (SMILES) | z-score |
| --- | --- |
| CCC(C)(C)n1nnnc1C(c1ccccc1OC)N1CCSCC1 (configuration not stated) | -0.08 (inactive) |
| Cc1cccc(C(=O)c2cccc(C)c2)c1 | 0.43 (inactive) |
| Cc1nc(-c2ccccc2)sc1C(=O)/C=C/c1ccccc1 | -0.6 (inactive) |
| CCOC(=O)C1=C(C)NC(C)=C(C(=O)OCC)C1c1ccccn1 | 1.06 (inactive) |
| CCOC(=O)c1cc(-c2nnc(-c3cc(OC)c(OC)c(OC)c3)o2)c(C)nc1C | 0.08 (inactive) |
| CSc1nc(N)c(C#N)c(-c2ccccc2Cl)c1C#N | -2.52 (inactive) |
| COc1cc(C(=O)Nc2oc(-c3ccccc3)c(-c3ccccc3)c2C#N)cc(OC)c1OC | -3.42 (active) |
| COc1ccc(-c2nn(-c3ccccc3)cc2C(=O)Nc2nc(CC(C)=O)ns2)cc1 | -3.37 (active) |
| COC(=O)c1ccc(C(=O)OC)c(NC(=S)N2CCN(c3cc(Cl)ccc3C)CC2)c1 | 0.27 (inactive) |
| Cc1ccc(C(=O)C(=S)N2CCOCC2)cc1 | -0.25 (inactive) |
| CC(C)Nc1nnc(SCC(=O)c2c[nH]c3ccccc23)s1 | 0.14 (inactive) |
| CCCCC(=O)Nc1ccc2c(c1)OCCO2 | -0.26 (inactive) |
| CNc1ccc(NC(C)=O)cc1[N+](=O)[O-] | -0.8 (inactive) |
| COC(=O)c1ccc(C(=O)Nc2cc(Cl)ccc2Cl)cc1NC(=O)c1ccccc1C | 0.09 (inactive) |
| O=C(NCCc1ccccc1)C1CCN(S(=O)(=O)c2ccc(Br)s2)CC1 | 0.91 (inactive) |
| Cc1nc2ccccc2n1CC(=O)N/N=C/c1cccs1 | 0.4 (inactive) |
| CC(=C/c1ccccc1)/C=N/NC(=O)c1cc(C)oc1C | -0.05 (inactive) |
| COc1cccc(C(=O)Nc2cc3c(cc2Br)OCCCO3)c1 | 0.23 (inactive) |
| COc1ccc(N2C(=O)CNC2=S)cc1 | 0.4 (inactive) |
| Fc1ccc2[nH]c3c(N4CCSCC4)ncnc3c2c1 | -3.08 (active) |
| CN(C)c1cc[n+](Cc2ccccc2)cc1 | 0.16 (inactive) |
| CC(NC(=O)C(=O)NN=C1CCC(C(C)(C)C)CC1)c1ccccc1 (configuration not stated) | -0.32 (inactive) |
